TROY NFkB inh: TROY signaling inhibition | Q293 LMP1-TROYcd NF-kB luciferase reporter, 4 h | inhibition, % at 10 µM | 360,000 tested, 0.98% active | AID 1347056;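 active means compounds whose plate-normalised and pattern-corrected inhibition of the luciferase reporter signal at the single screening dose is 50% or more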
LGR2 inh: inhibitors of bursicon-induced Drosophila LGR2 receptor cAMP signaling; 380,000 tested, 0.35% active; HEK293 LGR2, CRE-luciferase, bursicon-stimulated, 4 h; inhibition, % at 9.99 µM;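 active means drop in luminescence signal, shown as inhibition above about 50% in the replicate tests, limit read from the data, passing the limit was not always enough; inconclusive means probably only some replicates passing the limit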;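 further: agonist challenge used bursicon conditioned medium at about half maximal strength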
HSF1 inhib: HSF1 inhibition; AID 2098; activity change, negative = inhibition, % at 7.5 µM (by protocol); NIH3T3-HGL HSE-luciferase, MG132-induced, luminescence 8 h; stronger effect = lower value; 300,000 tested, 0.77% active;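 active means more than half of replicate wells show activity change below -50%, luminescence cut by over half; inconclusive means some wells, but at most half, below -50%; inactive means no replicate well below -50%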;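 further: luciferase reports HSF-1 transcriptional activity via heat shock element; 0% = median of DMSO wells and -100% = zero luminescence signal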
TWEAK-Fn14 inh: inhibitors of TWEAK-Fn14 interaction signaling; TWEAK-stimulated Fn14 reporter cells, luciferase luminescence, 8 h; inhibition, % at 10 µM; 360,000 tested, 2% active; AID 1159606; in the data active means inhibition above about 50%
EBV LMP1 NFkB: reduces LMP1-driven NF-kappaB luciferase signal; 350,000 tested, 0.69% active; AID 504558; LMP1-induced NF-kappaB luciferase reporter cells, luminescence; inhibition, % at 12.5 µM; in the data active means inhibition above about 41%; inconclusive means no clear call, values can overlap the other calls;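 further: 0% = neutral control wells and 100% = reference inhibitor control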
HSF-1 act: increases HSF-1 driven luciferase reporter signal | NIH3T3-HGL HSF-1 luciferase reporter, MG132, 8 h; 100% = twice DMSO control signal | activation, % at 9 µM | 300,000 tested, 1.7% active | AID 504408;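 active means mean replicate activation of at least 50% with a set share of replicates each reaching 50%; inconclusive means only one of those two conditions met; inactive means mean below 50% and too few replicates reaching it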;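 further: 0% = median of the neutral control wells and 100% = twice that signal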
Numbers without * were called inactive; ? = inconclusive; / = not tested or not shown. Shown are actives, neighbours in structure and some others; about 3.6% of the full set was active somewhere.

SMILES	TROY NFkB inh	LGR2 inh	HSF1 inhib	TWEAK-Fn14 inh	EBV LMP1 NFkB	HSF-1 act
CCc1ccc(/C=C2\SC(=S)N(CCC(=O)Nc3cc(C)on3)C2=O)cc1	53*	2	-17	70*	6	-10
C[C@H]1CN([C@@H](C)CO)C(=O)c2cccc(NC(=O)CCCCCC(=O)Nc3ccccc3N)c2O[C@H]1CN(C)S(=O)(=O)c1ccc(F)cc1	/	-27	/	/	/	/
COc1ccccc1C(=O)NNC(=O)c1cccc(F)c1	8	2	15	67*	-11	39
COc1ccc(Cn2c(C3CC3)nc3ccc(NC(=O)C4CC4)cc3c2=O)cc1	-36	/	49	-19	-60	70*
Cn1nc(-c2ccc(N3CCOCC3)c(NS(=O)(=O)c3ccccc3)c2)c2ccccc2c1=O	-27	37	-1	38	61*	11
O=C1C(=Cc2ccccn2)CCc2ccccc21	-25	5	/	54*	-2	/
C[C@@H]1CN([C@H](C)CO)C(=O)c2cc(/C=C/c3ccccc3)cnc2O[C@@H]1CN(C)C(=O)C1CC1	/	-9	/	/	/	/
Cc1ccccc1/C=N/NC(=O)CSc1nc2ccccc2o1	48	-35	4	65*	-23	3
COc1ccc(N2CCN(C(=O)Cc3ccc(-n4c(=O)[nH]c5ccccc5c4=O)cc3)CC2)cc1	-5	/	-58*	3	5	-69
C[C@@H](O)C#Cc1cnc2c(c1)C(=O)N([C@@H](C)CO)C[C@H](C)[C@H](CN(C)C(=O)Cc1ccncc1)O2	/	28	/	/	/	/
CC1CCN(C(=S)NC(=O)C2CCCCC2)CC1	14	/	5	-18	-1	-1
Cc1ccc(/C=N/Nc2nncc(-c3ccccc3)n2)o1	-51	-18	3	5	-15	1
CN(C(=O)/C=C/c1ccc(F)cc1)C1CCCCC1	-23	-35	46	6	/	61*
O=C(Nc1ccc2nn(-c3ccccc3)nc2c1)c1ccco1	2	/	16	-2	-30	54*
Cn1c(-c2ccccc2)cnc1SCC(=O)N1CCCCC1	61*	/	16	93*	66*	?
CC(=O)NC(=S)Nc1ccc(NC(=O)COc2ccc(Cl)cc2)cc1	0	/	32	-31	-33	64*
C[C@@H]1CCCCO[C@@H](CN(C)Cc2ccccc2)[C@@H](C)CN([C@@H](C)CO)C(=O)c2cc(NC(=O)CCC(F)(F)F)ccc2O1	/	-5	/	/	/	/
COCCCNC(=O)c1c(N)n(/N=C/c2cccnc2)c2nc3ccccc3nc12	-11	/	-9	26	13	1
O=C1NCCc2c1[nH]c1ccccc21	-14	/	3	3	-2	7
NC(=O)c1ccsc1NC(=O)CN1CCN(S(=O)(=O)c2ccccc2C(F)(F)F)CC1	50*	13	/	29	1	/
C[C@H]1CN([C@@H](C)CO)S(=O)(=O)c2ccc(C#CCN(C)C)cc2O[C@H]1CN(C)C(=O)C1CCC1	/	-1	/	/	/	/
COc1ccc(C)cc1-n1c(SCC(=O)Nc2cccc(C(=O)O)c2)nc2ccccc2c1=O	-1	4	28	3	6	75*
Cc1cc(C(=O)CCl)c(C)n1CCc1ccc(Cl)cc1	13	4	41	5	3	61*
COc1ccc(S(=O)(=O)N(C)C[C@H]2Oc3c(NC(=O)CCC(F)(F)F)cccc3C(=O)N([C@H](C)CO)C[C@@H]2C)cc1	1	0	/	5	56*	/
CC(=O)Nc1ccc(NC(=O)c2cc(-c3cc(C)cc(C)c3O)n[nH]2)cc1	4	-10	0	19	-10	9
SMILES	TROY NFkB inh	LGR2 inh	HSF1 inhib	TWEAK-Fn14 inh	EBV LMP1 NFkB	HSF-1 act
CCN1CCN(c2nc3c(c(=O)[nH]c(=O)n3C)n2CCSc2nc3ccccc3s2)CC1	3	10	-4	-7	-5	8
COc1ccc(S(=O)(=O)N(C)C[C@@H]2Oc3ccc(NC(=O)CCCN(C)C)cc3CC(=O)N([C@H](C)CO)C[C@@H]2C)cc1	/	-11	/	/	/	/
COc1ccc(-c2noc(N3CCC(C(=O)NCCCN4CC(C)CC(C)C4)CC3)n2)cc1 (stereo unspecified)	-6	5	-77*	3	11	-82
Cc1cccc(OCC(=O)Nc2ccc3c(c2)nc(CCN2CCN(c4ccccn4)CC2)n3C)c1	32	15	12	36	13	5
O=S(=O)(NC1c2cccc3cccc(c23)C1N1CCNCC1)c1ccc(Cl)cc1 (stereo unspecified)	-13	18	26	-46	-16	61*
C=C1C(=O)[C@]23C[C@H]1CCC2[C@@]1(C)C(C[C@@H]3O)[C@](C)(C(=O)OC)CC[C@@H]1OC(C)=O (stereo partly specified)	37	92*	/	96*	/	/
COc1cc(/C=C/c2nc3ccccc3c(=O)[nH]2)cc(Cl)c1O	-34	-2	0	-27	-11	6
CC(C)NC(=O)N[C@@H]1CC[C@H](CCNC(=O)C2CCC2)O[C@H]1CO	/	4	/	/	/	/
CC(=O)N(C)C[C@@H]1Oc2cc(-c3ccccc3C)ccc2S(=O)(=O)N([C@@H](C)CO)C[C@@H]1C	/	-33	/	/	/	/
O=C(CSc1n[nH]c(-c2ccccc2)n1)Nc1ccccc1O	-6	31	37	-1	-6	65*
CO[C@@H]1CC[C@@H]2CCOc3ccc(C#N)cc3C(=O)N(C)C[C@H](C)C(=O)N(C)C[C@@H]1O2	/	-7	/	/	/	/
CC(C)CCNC(=O)C1CCN(S(=O)(=O)c2ccc3c(c2)CC(C)N3C(=O)C2CC2)CC1 (stereo unspecified)	-2	-14	-3	-6	54*	-6
CC(C)(C)c1ccc(C(=O)O/N=C(\N)c2ccccn2)cc1	89*	102*	-89*	103*	74*	-90
CC(=O)Nc1sc2c(c1-c1nc3ccccc3s1)CCN(C(C)C)C2	-1	/	/	-57	78*	/
CCOCCOC(=O)C1=C(C)Nc2ccc(C)cc2S1	25	/	-12	39	-13	-10
O=C(Cc1ccccc1)N1C[C@H]2[C@@H](c3ccccc31)[C@@H](CO)N2C(=O)Cc1ccccc1	/	-12	/	/	/	/
CN(C)c1ccc(/C=C/c2c([N+](=O)[O-])c(=O)n(C)c(=O)n2C)cc1	0	13	14	23	6	16
COC(=O)C[C@H]1C[C@@H]2c3cc(NC(=O)Nc4ccccc4F)ccc3O[C@@H]2[C@H](CO)O1	/	-19	/	/	/	/
CCOC(=O)N1CCN(Cc2nc(N)nc(Nc3ccc(Oc4ccccc4)cc3)n2)CC1	15	/	/	52*	0	/
Cc1cc(C)c(NS(=O)(=O)c2cccc3cccnc23)c(C)c1	-2	-7	4	-9	10	25
COc1ccccc1-[n+]1c(C)cc(/C=C2\Sc3ccccc3N2C)cc1C	82*	?	/	89*	52*	/
COc1ccc(C(C(=O)NC2CCCCC2)N(C(=O)CCl)c2ccc(C)cc2)cc1 (stereo unspecified)	-2	/	2	57*	47*	-18
COc1ccc(C(=O)Nc2nc3cc(OC)c(OC)cc3c(=O)[nH]2)cc1	1	/	/	-22	-13	/
COc1c(N2CCN(C(=S)Nc3ccc(F)cc3)C(C)C2)c(F)cc2c(=O)c(C(=O)O)cn(C3CC3)c12 (stereo unspecified)	3	/	-3	-19	-4	-8
